SMN2 splice up: increases expression of the SMN2 splice variant. Potency, µM (series often up to 46.1 µM), without a hit: top-dose activity change, positive = activation, hits mostly activators. AID 1458. hit rate 2.8% among 210,000. HEK293 SMN2-luciferase splicing reporter, luminescence, 30-36 h; further: % of control where 0% means no effect; nearly all actives have a fitted effect of over 55% in size
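qHTS luciferase splicing reporter: luminescence rises when SMN2 exon 7 is included in transfected HEK293 cells. Compound exposure lasted 30-36 h at 37C, with 4.5 mM final sodium butyrate as control, followed by a ONE-Glo read.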
Rab9 prom act: Rab9 promoter activation. Huh7 Rab9 promoter-luciferase reporter, luminescence, 24 h. Potency, µM (doses to about 9.22 µM), inactives show at the highest dose activation, negative = inhibition, actives largely listed as activators. hit rate 2.8% among 320,000; further: % of control where 0% means no effect; nearly all actives have a fitted effect of over 60% in size
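Stable Rab9-luc Huh7, 1500 cells/well, 2 h settle; cmpd in DMSO, 24 h, 37 °C/5% CO2; luciferase reagent 10 min RT; luminescence.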
NPC1 promoter act: NPC1 promoter activation; hit rate 2.4% among 320,000; Huh7 NPC1 promoter luciferase reporter, 24 h; Potency, µM (titrated, usually from 9.22 µM), inactives show at the highest dose activation, most hits filed as activators; further: % of control where 0% means no effect; nearly all actives have a fitted effect of over 60% in size
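In 1536-well qHTS, Huh7 cells harboring an NPC1 promoter–luciferase construct received compound for 24 h; activation was quantified by luminescence following luciferase reagent addition.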
Luc counter: blocks Kinase-Glo luciferase, a counter-screen artifact | Q27757 | Kinase-Glo luciferase, ATP luminescence, 8 min | Potency, µM (highest dose often 38.3 µM), for inactives: at the top dose activity change, negative = inhibition, usual class: inhibitors | hit rate 0.28% among 200,000 | AID 1379; further: on the % scale 0 is the no-effect control and ±100 the full control effect; nearly all actives have a fitted effect of over 60% in size
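Light output from Kinase-Glo luciferase with luciferin and 10 uM ATP in 50 mM imidazole pH 7.2, KCl, MgCl2, Tween 20, BSA; compound pin-delivered, 8-min ambient incubation, then luminescence read.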
ELG1 genotoxic: induces genotoxicity in HEK293T cells with luciferase-tagged ELG1; HEK293T ELG1-luciferase reporter, luminescence, 16 h; Potency, µM (titrated, usually from 46 µM), inactives show at the top dose activity change, positive = activation, usual class: activators; hit rate 1.3% among 330,000; AID 504466; further: % of control where 0% means no effect; nearly all actives have a fitted effect of over 60% in size
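Genotoxicity was scored as increased ELG1-luciferase reporter signal, measured by ONE-Glo luminescence (30 min, room temperature). Compound or vehicle exposure of the HEK293T reporter cells lasted 16 hr at 37°C.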
FLuc counter: counter-screen for miR-21 project: firefly luciferase inhibitors or activators; P08659; purified FLuc, Km substrates, luminescence inhibition; Potency, µM (titrated, usually from 57.5 µM), for inactives: top-dose activity change, negative = inhibition, actives largely listed as inhibitors; hit rate 6.9% among 360,000;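 further: plate controls were vehicle for no effect and reference inhibitor for full effect; nearly all actives have a fitted effect of over 55% in size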
Target sequence (P08659 whole entry, looked up): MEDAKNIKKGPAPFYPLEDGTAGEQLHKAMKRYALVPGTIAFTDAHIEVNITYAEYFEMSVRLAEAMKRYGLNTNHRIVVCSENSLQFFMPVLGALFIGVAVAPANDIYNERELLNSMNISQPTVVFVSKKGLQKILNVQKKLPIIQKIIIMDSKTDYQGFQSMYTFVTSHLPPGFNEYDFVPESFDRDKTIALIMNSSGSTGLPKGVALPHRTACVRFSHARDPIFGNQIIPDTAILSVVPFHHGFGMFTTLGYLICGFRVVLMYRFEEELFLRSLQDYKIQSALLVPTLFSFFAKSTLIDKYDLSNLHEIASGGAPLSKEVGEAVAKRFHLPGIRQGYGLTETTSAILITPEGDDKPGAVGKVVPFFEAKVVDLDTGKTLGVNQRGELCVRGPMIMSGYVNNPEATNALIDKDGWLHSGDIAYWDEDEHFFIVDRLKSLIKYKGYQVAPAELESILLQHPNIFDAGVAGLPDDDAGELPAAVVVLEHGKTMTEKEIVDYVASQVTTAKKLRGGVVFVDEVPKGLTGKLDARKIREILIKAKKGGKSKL
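Purified P. pyralis luciferase (10nM final) with 10uM D-luciferin and 10uM ATP (Km levels) in 50mM Tris acetate pH 7.5, 10mM Mg acetate, 0.01% Tween-20, 0.05% BSA; qHTS 6-point titration, ~60 µM downward; luminescence read.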
* marks the source's active call; other numbers are inactive results; ? = inconclusive; / = no result shown; [ ] = remark or other dose. Only some compounds are listed: those with a hit (about 7.5% of all), similar ones and a draw of the others. The call rests on the fitted dose curve; in most records, active means well fitted curve in the direction sought with a large enough effect; inconclusive means small, poorly fitted or top-dose-only effect, or another doubt; inactive means no such curve, though single readings can be large; an effect the other way counts as inactive or inconclusive. Potency means the concentration at half of the fitted maximal effect.

SMILES	SMN2 splice up	Rab9 prom act	NPC1 promoter act	Luc counter	ELG1 genotoxic	FLuc counter
O=C(Nc1ccc2nn(-c3ccccc3)nc2c1)c1cccnc1	-4%	?	3.5µM*	-2%	11%	?
O=C(Cc1cccs1)Nc1nc2ccccc2s1	17%	3.2µM*	?	-8%	8%	15µM*
CCOC(=O)c1c(C)oc2nc(C)nc(NCc3ccc(F)cc3)c12	/	/	/	/	/	5%
CCOc1ccc(NC(=O)c2ccc(-c3csc(C)n3)cc2)cc1	/	-5%	0%	/	-12%	-3%
CC(=O)c1cccc(NC(=O)C2CCN(C(=O)c3ccc([N+](=O)[O-])cc3)CC2)c1	10%	-8%	-1%	2%	-7%	-1%
COc1cccc(/C=N/NC(=O)c2ccoc2C)c1	/	1.6µM*	2.5µM*	/	?	11µM*
COc1ccc(S(=O)(=O)NCc2ccc(C(=O)O)cc2)cc1	3%	-1%	-3%	4%	0%	0%
O=C(c1ccccc1)c1cccc(C(=O)c2ccccc2)c1	/	2%	5%	/	-5%	-14%
S=C(NCCN1CCOCC1)Nc1ccc(-c2nc3ccccc3[nH]2)cc1	0%	?	25%	-1%	-4%	?
CC(C)(CO)NCC(=O)Nc1cc(C(F)(F)F)cc(NC(=O)CNC(C)(C)CO)c1Cl	9%	-2%	-7%	-2%	0%	-1%
COc1ccc(NC(=O)C#Cc2ccccc2)cc1	/	?	1.4µM*	/	?	8.5µM*
COc1ccc(C(=O)n2nc(C)cc2Nc2ccccc2)cc1	0%	27%	15%	-2%	23µM*	11µM*
C=CCn1c(SCC(=O)Nc2ccccc2C)nc(O)cc1=O	/	2%	-1%	/	0%	1%
O=C(Nc1nc2ccccc2c(=O)s1)c1ccco1	/	-13%	-2%	/	0%	15µM*
Cc1nc2ccccn2c1C(=O)Nc1ccc(Cl)cc1	88%	?	?	1%	?	24µM*
CCN(CC)c1ccc(-c2nnc(SCC(=O)N(CCOC)c3c(N)n(CC(C)C)c(=O)[nH]c3=O)o2)cc1	/	-1%	-3%	/	0%	6.7µM*
Cc1ccc(C2CC(=O)Oc3cc4c(cc32)OCO4)cc1 (stereo not drawn)	/	/	/	1%[39.9 µM]	/	/
COc1ccc(C(=O)Nc2cc(C(C)C)c(O)c(S(=O)(=O)c3ccc(OC)cc3)c2C)cc1	16µM*	/	/	/	/	?
O=C(CSc1nncc2ccccc12)Nc1cccc(C(=O)O)c1	/	21%	22%	/	?	11µM*
COc1ccc(CNc2ccc(Br)cc2)cc1	-1%	?	?	1%	?	24µM*
C/C(=C\C(=O)c1ccccc1)NCc1ccc(F)cc1	-6%	20%	7%	-3%	0%	19µM*
COc1ccc(CNCCSc2nnnn2-c2ccccc2)c(OC)c1	/	/	/	/	/	-7%
CCOC(=O)c1sc(NC(=O)c2ccccc2)cc1C	11µM*	0.71µM*	1.6µM*	-13%	1.3µM*	1.1µM*
Cc1ccccc1Nc1cc(C(=O)NCc2ccco2)c2ccccc2n1	-9%	-4%	-6%	2%	-7%	15µM*
c1ccc(CCNc2nc(-c3ccccn3)nc3ccccc23)cc1	/	-25%	-17%	/	-13%	?
SMILES	SMN2 splice up	Rab9 prom act	NPC1 promoter act	Luc counter	ELG1 genotoxic	FLuc counter
Cc1ccc(C(=O)N/N=C\C=C\c2ccc(Br)cc2)cn1	-27%	0%	-3%	-1%	1%	-13%
O=C(O)c1cc(N/N=C/c2ccc(N3CCOCC3)cc2)ccc1Cl	/	?	?	/	?	0.6µM*
O=C1NC2(CCCCC2)C(=O)N1CC(=O)N1CCc2ccccc21	/	/	/	/	6%	/
CS(=O)(=O)c1ccc2nc(NC(=O)c3ccccc3Cl)sc2c1	/	21%	20%	/	11%	17µM*
COc1ccccc1CNC(=O)C/C(C)=N/NC(=O)COc1ccc(C)cc1Br	25%	-2%	-7%	-4%	-1%	-3%
COc1ccccc1OCC(=O)Nc1ccc2c(c1)OCO2	/	21%	?	/	25%	15µM*
CC(=O)Nc1cccc(-c2csc(Nc3cc(C)ccn3)n2)c1	?	1.3µM*	2.5µM*	-3%	-14%	2.7µM*
CC(C)(C)c1ccc(S(=O)(=O)CCc2ccccn2)cc1	9%	?	?	2%	21µM*	17µM*
O=C(Nc1nc(-c2cccs2)c(C(=O)C(F)(F)F)s1)c1ccco1	-5%	-13%	-1%	3%	-10%	?
Cn1c(CO)nc2cc(N)ccc21	/	0%	0%	-2%	-1%	17µM*
COc1ccccc1C(O)Cc1nc2ccccc2n1C (stereo not drawn)	2%	?	29%	15%	?	?
O=C(Nc1cccnc1)c1cc(-c2ccc3c(c2)OCO3)on1	-11%	5%	5%	?	?	0.48µM*
COc1cc(/C=N/NC(=O)c2cc(C)oc2C)ccc1O	/	-3%	-2%	/	6%	?
O=C(N/N=C/c1cn(Cc2ccccc2)c2ccccc12)c1ccncc1	-71%	-9%	-8%	-2%	-5%	?
CC1CCCC(C)N1C(=O)CSc1ccc(-c2ccc3c(c2)OCCO3)nn1 (stereo not drawn)	/	13%	-4%	/	-10%	13µM*
O=C(Nc1cccc(-c2nc3ccccc3s2)c1)c1cc(-n2cnnc2)ccc1Cl	/	20%	28%	/	0%	6.7µM*
CCCS(=O)(=O)Nc1cc(-c2cn3ccc(C)cc3n2)ccc1C	15%	/	/	/	/	9.5µM*
CC(=O)c1sc(NC(=O)c2ccc(F)c(S(=O)(=O)N3CCOCC3)c2)nc1C	/	0%	-1%	/	0%	19µM*
C=CCNC(=O)c1ccc(OC2CCN(S(=O)(=O)N(C)C)CC2)cc1	/	?	16%	1%	14%	17µM*
Nc1ccc2nc(SCc3ccc([N+](=O)[O-])cc3)sc2c1	-25%	3%	-7%	-2%	0%	21µM*
CCOC(=O)c1sc(NC(=O)C(C)(C)C)cc1C	10µM*	3.2µM*	2.8µM*	3%	18µM*	12µM*
CCN1C(=O)[C@H]2[C@@H](c3ccc(-c4cc(C(C)=O)cs4)cc3)N3CCC[C@@]3(C(=O)OC)[C@H]2C1=O	/	-1%	0%	/	-9%	1%
